Data published in PubChem BioAssay AID1159580 (chemical genetic matrix, 2015).
“And” between values parts separate entries of the source, which are not always exact repeats. Equal values may be shown once. Hit rate of the full screen: of about 5,500 compounds, about 2,000 (36%) were called active. Inconclusive results (about 18%) are left out. Rule as the data show it: active = normalized growth mostly below about 0.91 (no sharp cut-off); inconclusive = no clear call, values can overlap the other calls; inactive = mostly above about 0.92. This is one part of the list.

Experiment: chemical genetic growth profiling, strain panel (AID 1159580);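 also: tested at 20 µM; growth read once vehicle control cultures reached saturation at 30 °C; 1 = growth at the plate median or of vehicle wells; lower values mean less growth of the strain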
Settings: S. cerevisiae deletion strains, growth OD

Measured: normalized growth

COc1cccc(OC)c1C(=O)N[C@@H]1C(=O)N2[C@@H]1SC(C)(C)[C@@H]2C(=O)O
inactive: locus YAL013W, strain DEP1, hits give low values 0.994 | locus YAL021C, strain ccr4, hits give low values 1.01 | locus YAL026C, strain drs2, hits give low values 1.01 | locus YAL030W, strain snc1, hits give low values 0.997 | locus YBL061C, strain skt5, hits give low values 0.998 | locus YBR009C, strain hhf1, hits give low values 0.997 | locus YBR021W, strain FUR4, hits give low values 1.01 | locus YBR023C, strain chs3, hits give low values 0.988 | locus YBR171W, strain sec66, hits give low values 0.987 | locus YBR229C, strain ROT2, hits give low values 1.01 | locus YBR231C, strain swc5, hits give low values 0.984 | locus YBR279W, strain paf1, hits give low values 1 | locus YCL011C, strain gbp2, hits give low values 1.01 | locus YCL016C, strain dcc1, hits give low values 1 | locus YCL029C, strain bik1, hits give low values 0.99 | locus YCL069W, strain vba3, hits give low values 1 | locus YCR088W, strain abp1, hits give low values 0.996 | locus YDL005C, strain med2, hits give low values 0.991 | locus YDL035C, strain GPR1, hits give low values 1 | locus YDL040C, strain nat1, hits give low values 0.995 | locus YDL074C, strain BRE1, hits give low values 1.03 | locus YDL101C, strain DUN1, hits give low values 1 | locus YDL134C, strain PPH21, hits give low values 1.01 | locus YDL185W, strain tfp1, hits give low values 0.967 | locus YDL192W, strain arf1, hits give low values 0.988 | locus YDR001C, strain nth1, hits give low values 1 | locus YDR069C, strain doa4, hits give low values 1.01 | locus YDR101C, strain arx1, hits give low values 0.997 | locus YDR137W, strain rgp1, hits give low values 1.03 | locus YDR150W, strain NUM1, hits give low values 0.983 | locus YDR159W, strain sac3, hits give low values 0.988 | locus YDR162C, strain NBP2, hits give low values 0.979 | locus YDR195W, strain ref2 0.979 | locus YDR297W, strain sur2, hits give low values 1 | locus YDR318W, strain mcm21, hits give low values 0.987 | locus YDR334W, strain swr1, hits give low values 0.995 | locus YDR335W, strain msn5, hits give low values 0.998 | locus YDR388W, hits give low values 1 | locus YDR392W, strain spt3, hits give low values 0.998 | locus YDR502C, strain sam2, hits give low values 0.995 | locus YEL003W, strain gim4, hits give low values 1 | locus YEL037C, strain rad23, hits give low values 0.997 | locus YEL061C, strain CIN8 (second series), hits give low values 0.996 | locus YEL061C, strain CIN8, hits give low values 0.986 | locus YER015W, strain faa2, hits give low values 1 | locus YER016W, strain bim1, hits give low values 0.997 | locus YER110C, hits give low values 0.991 | locus YER111C, strain swi4, hits give low values 0.995 | locus YER155C, strain BEM2 (second series), hits give low values 0.966 | locus YER155C, strain BEM2, hits give low values 1.01 | locus YER167W, strain BCK2, hits give low values 0.999 | locus YFR010W, strain ubp6, hits give low values 0.989 | locus YGL078C, strain dbp3, hits give low values 0.991 | locus YGL086W, strain mad1, hits give low values 0.994 | locus YGL167C, strain pmr1, hits give low values 0.99 | locus YGL173C, strain kem1, hits give low values 0.977 | locus YGL227W, strain vid30, hits give low values 0.992 | locus YGL240W, strain doc1, hits give low values 1 | locus YGL248W, strain PDE1, hits give low values 1.01 | locus YGL253W, strain hxk2, hits give low values 1.01 | locus YGR078C, strain PAC10, hits give low values 1 | locus YGR135W, strain pre9, hits give low values 1 | locus YGR229C, strain SMI1, hits give low values 1.02 | locus YGR252W, strain gcn5, hits give low values 1.05 | locus YHR013C, strain ard1, hits give low values 1.01 | locus YHR027C, strain rpn1, hits give low values 1 | locus YHR030C, strain SLT2, hits give low values 0.993 and 1.03 | locus YHR079C, strain IRE1 (second series), hits give low values 0.991 | locus YHR079C, strain IRE1, hits give low values 1.01 | locus YHR094C, strain hxt1, hits give low values 0.982 | locus YHR129C, strain ARP1, hits give low values 1 | locus YHR142W, strain chs7, hits give low values 0.98 | locus YHR200W, strain rpn10, hits give low values 0.98 | locus YIL066C, strain RNR3, hits give low values 1.01 | locus YIL073C, strain SPO22, hits give low values 0.991 | locus YIL125W, strain kgd1, hits give low values 0.988 | locus YIR030C, strain dcg1, hits give low values 0.992 | locus YJL092W, strain hpr5, hits give low values 0.987 | locus YJL095W, strain BCK1 (second series), hits give low values 0.998 | locus YJL095W, strain BCK1, hits give low values 1.01 and 1.02 | locus YJL115W, strain asf1, hits give low values 0.999 | locus YJL129C, strain trk1, hits give low values 0.98 | locus YJL134W, strain LCB3, hits give low values 0.998 | locus YJL154C, strain vps35, hits give low values 0.993 | locus YJL164C, strain tpk1, hits give low values 0.994 | locus YJL166W, strain qcr8, hits give low values 0.97 | locus YJL168C, strain set2, hits give low values 0.988 | locus YJL187C, strain SWE1 (second series), hits give low values 1.01 | locus YJR043C, strain POL32, hits give low values 0.993
